Results filed as inconclusive are left out. A number with no mark means an inactive call. Activity calls are given as the source filed them. The call rests on the fitted dose curve; in most records, active means well fitted activation curve with a large enough effect in the signal ratio in the repeat runs (not every such curve was filed as active); inconclusive means weak or mixed curves; inactive means flat fitted curve, though single readings scatter; the % refers to the signal ratio.
assay: qHTS assay to identify small molecule agonists of H2AX (AID 1224845); settings: CHO-K1 phospho-H2AX Ser139 HTRF, 3 h; series mostly up to 154 µM; activation (H2AX phosphorylation): at the top concentration
From the text: National Center for Advancing Translational Sciences [NCATS]
NIH Chemical Genomics Center [NCGC]
U.S. Environmental Protection Agency [EPA]
National Institutes of Environmental Health Sciences [NIEHS]
National Toxicology Program [NTP]
U.S. Food and Drug Administration [FDA]
HTRF phospho-H2AX (Ser139) assay (Cisbio Bioassays, US) enables the quantitative detection of the histone variant H2AX when phosphorylated on serine 139. When double-stranded DNA breaks, either by ionizing radiation or endogenous physiological processes, H2AX becomes phosphorylated at Ser139. This phospho-Ser139 serves as a sensitive biomarker for the detection of such breaks, localizing the site of DNA repair. So, HTRF phospho-H2AX Ser139 is a pertinent assay to study genome stability, the cell cycle, DNA repair, and it serves as a biomarker for cancer, and to understand aging. Wild type CHO-K1 cells were used to identify the inducers of Phospho-H2AX Ser 139 from the Tox21 10K compound collections.
Tox21 Assay Protocol Summary:
The CHO-K1 cells suspended in culture medium containing 10% FBS were dispensed at 1000 cells/ 3 ul/well in 1536-well white wall/solid bottom plates (Greiner Bio-One North America, NC) using a Multidrop Combi (Thermo Fisher Scientific Inc., Waltham, MA). After the assay plates were incubated at 37C overnight, 23 nl of compounds at 15 concentrations (from 5-48 columns) or positive control (from 1 to 4 columns) were transferred to the assay plates using a Pintool station (Wako, San Diego, CA) into each well resulting in a final DMSO concentration of 0.76%. After 3hr incubation at 37C, 1 uL/well Supplemented Lysis buffer (diluted 100 fold blocking reagent in lysis buffer) (HTRF Phospho-H2A.X (S139) Assay kit from Cisbio US Inc., Bedford, MA) was added using a Flying Reagent Dispenser (FRD) (Aurora Discovery, CA). After 10sec spin at 1000 rpm in a plate centrifuge, the assay plates were incubated at room temperature for 30 min. Then followed by the addition of 1 uL/well detection buffer (containing a mixture of two antibodies, one labeled with cryptate, Anti pH2AX (S139)-K and another labeled with d2, Anti H2AX-d2) using FRD. After incubation at room temperature for 24 hr, the time resolved fluorescence at excitation 320 nm and emissions at 665 nm and 620 nm was measured using an Envision plate reader (PerkinElmer, Waltham, MA).
On the % scale 0 is the no-effect control and ±100 the full control effect; potency means the concentration at half of the fitted maximal effect.

Compound | activation (H2AX phosphorylation) | Potency
C/C=C1/C(=O)C[C@H]2[C@@H]3CCC4=CC(=O)CC[C@]4(C)[C@H]3CC[C@]12C | 2.18% | –
CCCCCCCCNC(C)C(O)c1ccc(SC(C)C)cc1 (stereo not given) | -9% [at 70.9 µM] | –
COc1c(C)c2c(c(O)c1C/C=C(\C)CCC(=O)O)C(=O)OC2 | – | 0.875 µM (active)
Cc1onc(-c2c(Cl)cccc2Cl)c1C(=O)N[C@@H]1C(=O)N2[C@@H]1SC(C)(C)[C@@H]2C(=O)O | -3.39% [at 70.9 µM] | –
COc1ccc(C(=O)/C(Br)=C\C(=O)O)cc1 | – | 31.8 µM (active)
CCCCCCCCn1sc(Cl)c(Cl)c1=O | -1.36% | –
CC(C)C(C)(C)C(C)(C)C(C)(C)S | -4.17% | –
C[C@@H](NCCCc1cccc(C(F)(F)F)c1)c1cccc2ccccc12 | – | 49.2 µM (active)
C/C(=C(/OCCOc1ccc(Cl)cc1)c1ccc(Cl)cc1Cl)n1ccnc1 | -1.71% [at 70.9 µM] | –
O=C(O)c1ccc(Cl)c(Cl)c1 | 1.11% | –
CO[Si](CCCNc1ccccc1)(OC)OC | 0.201% | –
COC(=O)C1=C(C)NC(C)=C(C(=O)OCC(C)C)C1c1ccccc1[N+](=O)[O-] (stereo not given) | 2.63% [at 70.9 µM] | –
Oc1cccc2cc3cccc(O)c3c(O)c12 | -0.457% | –
O=C(Nc1ccc(Oc2ccc(Cl)cc2)c(Cl)c1)c1cc(I)cc(I)c1O | 1.78% [at 70.9 µM] | –
CCC(CN)=C(c1ccccc1)c1ccccc1 | -1.61% [at 70.9 µM] | –
N/C(=N\N=C\c1ccc(Cl)cc1)N/N=C/c1ccc(Cl)cc1 | -10.3% [at 70.9 µM] | –
O=C(Nc1cccc(Cl)c1)OCC#CCCl | – | 113 µM (active)
NC(=O)N1C(=O)C(C(=O)c2cc(Cl)cs2)c2cc(F)c(Cl)cc21 (stereo not given) | 2.95% | –
CCCCCCCC/C=C/CCCCCCCC1=NCCN1CCO | -8.66% | –
C=CC(=O)OCC(CO)(COC(=O)C=C)COC(=O)C=C | – | 14.2 µM (active)

Compound | activation (H2AX phosphorylation) | Potency
CCN(C(=O)N(CC)c1ccccc1)c1ccccc1 | -2.02% | –
CCCCCCCCCCCCc1ccc(O)cc1 | – | 56.6 µM (active)
CCCC/C=C/CCCCO | 0.306% | –
Cc1ccc2oc(CN(Cc3ccccc3)C(=O)Nc3c(F)cc(F)cc3F)c(-c3ccc(Cl)cc3)c2c1 | -2.89% | –
Cc1onc(-c2ccccc2Cl)c1C(=O)N[C@@H]1C(=O)N2[C@@H]1SC(C)(C)[C@@H]2C(=O)O | -5.35% [at 70.9 µM] | –
CCC1OCC(COc2ccc(Oc3ccccc3)cc2)O1 (stereo not given) | 7.9% | –
CC(C)(C)NC(=O)[C@@H]1C[C@@H]2CCCC[C@@H]2CN1C[C@@H](O)[C@H](Cc1ccccc1)NC(=O)[C@H](CC(N)=O)NC(=O)c1ccc2ccccc2n1 | – | 51.2 µM (active)
CC[C@@]1(O)C(=O)OCc2c1cc1n(c2=O)Cc2cc3c(CN(C)C)c(O)ccc3nc2-1 | – | 1.39 µM (active)
CCCCN(CCCC)C(=O)N(CCCC)CCCC | 2.82% | –
NC(=NCCCCCCN=C(N)/N=C(\N)Nc1ccc(Cl)cc1)/N=C(\N)Nc1ccc(Cl)cc1 | – | inactive
CCCCN1C(=O)[C@@H]([C@H](O)C2CCCCC2)NC(=O)C12CCN(Cc1ccc(Oc3ccc(C(=O)O)cc3)cc1)CC2 | 0.952% | –
ON=C1CCCC1 | – | 104 µM (active)
CS(=O)(=O)CCNCc1ccc(-c2ccc3ncnc(Nc4ccc(OCc5cccc(F)c5)c(Cl)c4)c3c2)o1 | -3.28% [at 70.9 µM] | –
Cc1cc(O)c(Cl)c(C)c1Cl | -1.08% | –
CC[C@H](c1ccc(O)cc1)[C@@H](CC)c1ccc(O)cc1 | – | inactive
COc1ccc(CN2CCN(C(c3ccc(F)cc3)c3ccc(F)cc3)CC2)c(OC)c1OC | 5.33% [at 70.9 µM] | –
O=C(Oc1cccc2cccnc12)c1ccccc1 | – | 9.82 µM (active)
CCCCC(CC)COC(=O)c1ccccc1C(=O)O (stereo not given) | 2.72% | –
COc1cc(-c2ccc(N=C=O)c(OC)c2)ccc1N=C=O | 1.26% [at 70.9 µM] | –
CCCCC(CC)COP(=O)(O)OCC(CC)CCCC (stereo not given) | – | inactive

Reference: PubChem BioAssay (Tox21)
